Most compounds without a hit are left out; they make up all but 2.5% or so of the library.
Mcl1 Bid PPI: Mcl-1/Bid interaction inhibition. inhibition, % at 21.7 µM. TR-FRET Mcl-1/Bid-Dy647 peptide binding, 1536-well. 220,000 tested, 0.97% active;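 active means compounds that cut the binding signal by more than half at the single screening dose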;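 further: His-tagged Mcl-1 with europium anti-His antibody binding Bid BH3 peptide; 0% = Mcl-1 plus peptide wells and 100% = peptide-only wells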
Mcl-1 Bim block: human Bim-Mcl-1 interaction inhibition; 190,000 tested, 0.1% active; inhibition, % at 10 µM; Bead-based flow cytometry, Bim peptide-Mcl-1 binding; in the data active means inhibition above about 40%;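 further: 0% = no compound tracer wells and 100% = peptide blocker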
Mcl1 Noxa PPI: Mcl-1/Noxa interaction inhibition; TR-FRET Mcl-1/Noxa peptide binding, 2 h; inhibition, % at 21.7 µM; 220,000 tested, 1.5% active;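 active means compounds that cut the protein-peptide binding signal by more than 50% relative to plate controls in a single-dose test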;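 further: His-tagged Mcl-1 with rhodamine Noxa BH3 peptide and terbium anti-His antibody; 0% = Mcl-1 plus Noxa peptide wells and 100% = peptide-only wells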
14-3-3 Bad inh: disrupts binding of bovine 14-3-3 zeta to phospho-Bad peptide. TR-FRET 14-3-3zeta/Dy647-pBad peptide displacement, 1 h. inhibition, % at 21.7 µM. 220,000 tested, 0.71% active. AID 781;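 active means inhibition above about 70%, limit read from the data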;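 further: 0% = full 14-3-3 plus peptide FRET controls and 100% = background without 14-3-3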
Target sequence (P63103 whole entry, looked up): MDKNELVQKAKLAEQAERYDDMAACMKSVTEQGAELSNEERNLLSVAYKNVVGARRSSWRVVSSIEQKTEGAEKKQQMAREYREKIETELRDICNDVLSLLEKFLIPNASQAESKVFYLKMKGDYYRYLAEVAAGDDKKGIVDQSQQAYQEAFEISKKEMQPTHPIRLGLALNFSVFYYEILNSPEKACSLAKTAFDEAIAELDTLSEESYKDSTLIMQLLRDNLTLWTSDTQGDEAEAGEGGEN
MCL1-BIM inh: inhibitors of human MCL1 binding to BIM-BH3 peptide; GST-MCL1 / FITC-Bim-BH3 fluorescence polarization; 320,000 tested, 0.68% active; AID 2057; inhibition, % at 10.9 µM;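 active means inhibition above the mean inhibition of all tested compounds plus 3 SD, set per campaign, cut at about 40% in these data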;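 further: 0% = DMSO wells and 100% = unlabeled Bim-BH3 peptide control; higher means more loss of mP so more displacement of Bim peptide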
* hit, by the source's call; [ ] = another dose, or the depositor's remark.

How did O=C(CN1CCN(CCN2C(=O)c3cccc4cccc(c34)C2=O)CC1)c1ccc(Cl)cc1 do in these assays?
Mcl1 Bid PPI: -2.5; Mcl-1 Bim block: 1.0; Mcl1 Noxa PPI: 39.7; 14-3-3 Bad inh: 17.4

What do the screens show for `Nc1nc(-c2ccc(Oc3ccccc3)cc2)cs1`?
MCL1-BIM inh: 9.2

Results for COC(=O)CSc1nc(-c2ccc(C)cc2)c2c(c1C#N)CCCC2 ?
Mcl1 Bid PPI: 61.5*; Mcl-1 Bim block: -6.0; Mcl1 Noxa PPI: -17.2; 14-3-3 Bad inh: 1.9; MCL1-BIM inh: -2.7

Results for CCCCn1c(N)c(N(CC(C)C)C(=O)c2ccc3c(c2)NC(=O)C(C)S3)c(=O)[nH]c1=O (stereo not given) ?
MCL1-BIM inh: -9.6

Results for Cc1ccc(N2CCN(C(=O)c3ccccc3NC(=O)/C=C\C(=O)O)CC2)cc1 ?
Mcl1 Bid PPI: -52.3; Mcl-1 Bim block: -2.0; Mcl1 Noxa PPI: 8.6; 14-3-3 Bad inh: 18.5; MCL1-BIM inh: 6.5

How did CCOc1ccccc1Nc1nc(-c2sc(NC(=O)c3ccc([N+](=O)[O-])cc3)nc2C)cs1 do in these assays?
Mcl1 Bid PPI: 95.7*; Mcl-1 Bim block: -1.0; Mcl1 Noxa PPI: 86.2*; 14-3-3 Bad inh: 62.4; MCL1-BIM inh: 4.8

What do the screens show for `O=[N+]([O-])c1cccc(-c2cn3nc(-c4ccccc4)c(-c4ccccc4)nc3n2)c1`?
Mcl1 Bid PPI: -8.1; Mcl1 Noxa PPI: -6.9; 14-3-3 Bad inh: -3.7; MCL1-BIM inh: -3.4

How did CCOC(=O)C1(CC)CC(CSc2nc3ccccc3[nH]2)OC1=O (stereo not given) do in these assays?
Mcl1 Bid PPI: 39.3; Mcl-1 Bim block: -5.0; Mcl1 Noxa PPI: 4.7; 14-3-3 Bad inh: 71.8*; MCL1-BIM inh: -4.8

What do the screens show for `CC1CN(C2CCN(S(=O)(=O)Cc3ccccc3)CC2)CC(C)O1` (stereo not given)?
Mcl1 Bid PPI: 50.9*; Mcl-1 Bim block: 0.0; Mcl1 Noxa PPI: 13.5; 14-3-3 Bad inh: 66.6; MCL1-BIM inh: -9.3

Results for CCOc1ccc2nc(SCC(=O)N3c4ccccc4Sc4ccccc43)c(C#N)cc2c1 ?
Mcl1 Bid PPI: -120.3; Mcl-1 Bim block: 42.0*; Mcl1 Noxa PPI: -196.0; 14-3-3 Bad inh: -63.2; MCL1-BIM inh: 1.0

What do the screens show for `N=C1/C(=C/c2cccn2Cc2ccc(F)cc2)C(=O)N=C2SC=CN12`?
Mcl1 Bid PPI: 15.9; Mcl-1 Bim block: -1.0; Mcl1 Noxa PPI: 21.5; 14-3-3 Bad inh: -9.2; MCL1-BIM inh: -6.5

Results for COc1ccc(OC)c(-c2oc3ccccc3c(=O)c2O)c1 ?
Mcl1 Bid PPI: -14.3; Mcl-1 Bim block: -3.0; Mcl1 Noxa PPI: 5.8; 14-3-3 Bad inh: -3.0; MCL1-BIM inh: -1.7

Results for CCc1ccc(C(=O)/C=C/NCc2ccc(F)cc2)cc1 ?
Mcl1 Bid PPI: 53.3*; Mcl-1 Bim block: -10.0; Mcl1 Noxa PPI: 13.3; 14-3-3 Bad inh: -1.0; MCL1-BIM inh: -2.1

How did Cc1cc(N2C(=O)C=CC2=O)c([N+](=O)[O-])cc1C do in these assays?
Mcl1 Bid PPI: 57.0*; Mcl-1 Bim block: -12.0; Mcl1 Noxa PPI: 49.7; 14-3-3 Bad inh: -3.6; MCL1-BIM inh: 19.6

Results for O=C(NCc1ccncc1)C(=O)Nc1ccc2c(c1)OCO2 ?
Mcl1 Bid PPI: -6.5; Mcl-1 Bim block: -4.0; Mcl1 Noxa PPI: 4.7; 14-3-3 Bad inh: -10.0; MCL1-BIM inh: 3.5

How did COc1ccc(/C=N/NC(=O)c2nc(-c3ccccc3)cc(-c3ccccc3)n2)cc1 do in these assays?
Mcl1 Bid PPI: -12.4; Mcl-1 Bim block: -3.0; Mcl1 Noxa PPI: 7.5; 14-3-3 Bad inh: 9.2; MCL1-BIM inh: 4.2

Results for O=C(NCc1ccco1)Nc1ccc2nsnc2c1 ?
Mcl1 Bid PPI: -0.3; Mcl-1 Bim block: 3.0; Mcl1 Noxa PPI: 16.4; 14-3-3 Bad inh: -5.0; MCL1-BIM inh: -11.9

How did COc1ccc2nc(COC(=O)c3ccco3)c(C(C)=O)[n+]([O-])c2c1 do in these assays?
Mcl1 Bid PPI: -22.1; Mcl-1 Bim block: 3.0; Mcl1 Noxa PPI: 5.3; 14-3-3 Bad inh: 85.8*[fluorescence artefact?]; MCL1-BIM inh: 5.3

Results for OC(COCC1COc2ccccc2O1)CN1CCN(c2ccccc2F)CC1 (stereo not given) ?
Mcl1 Bid PPI: 24.5; Mcl-1 Bim block: 0.0; Mcl1 Noxa PPI: 27.6; 14-3-3 Bad inh: 88.7*; MCL1-BIM inh: -0.3

Results for COc1ccc(/C=N/NC(=O)c2cc(C(C)(C)C)[nH]n2)cc1COc1ccc(F)cc1F ?
Mcl1 Bid PPI: 2.3; Mcl-1 Bim block: 2.0; Mcl1 Noxa PPI: 2.6; 14-3-3 Bad inh: -4.1; MCL1-BIM inh: 1.7

How did Nc1ccc2c3c(cccc13)C(=O)N(c1ccccc1)C2=O do in these assays?
Mcl1 Bid PPI: -21.0; Mcl-1 Bim block: -3.0; Mcl1 Noxa PPI: -212.7; 14-3-3 Bad inh: -15.0

Results for O=c1[nH]c(SCc2n[nH]c(=S)n2-c2ccccc2)nc2ccccc12 ?
Mcl1 Bid PPI: -2.1; Mcl-1 Bim block: -1.0; Mcl1 Noxa PPI: 14.5; 14-3-3 Bad inh: 3.4; MCL1-BIM inh: -7.0
